Results reported in PubChem BioAssay AID1224921 (Broad Institute, 2016).
In all, about 1,400 compounds went through this assay and about 350 (25%) were called active. Not shown: some 2% with an inconclusive outcome. How the calls were made is not given here. The list is a sample of the results. Entries with a potency or affinity are not part of this list.

assay: inhibitors of Clostridioides difficile proliferation – 4-point retest, confirmation (AID 1224921); conditions: Clostridioides difficile clinical isolate growth, OD600, 24 h, stronger effect = lower value; at 30 µM unless noted;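 further: plate controls were DMSO wells for no effect and levofloxacin 16 µg/mL wells for full effect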

Max activity, inactive:
COc1ccc(S(=O)(=O)Nc2ccc3c(c2)CC(=O)N([C@@H](C)CO)C[C@@H](C)[C@H](CN(C)CC2CCCCC2)O3)cc1 25.5%
COc1ccccc1S(=O)(=O)N[C@@H]1C=C[C@H](CC(=O)N2CCCCC2)O[C@@H]1CO -6.91% [at 0.5 µM]
C[C@@H]1CN([C@H](C)CO)C(=O)c2cccc(NC(=O)Nc3ccc(C(F)(F)F)cc3)c2O[C@H]1CN(C)S(=O)(=O)c1ccc(Cl)cc1 33.1%
C[C@H](CO)N1C[C@H](C)[C@@H](CN(C)S(=O)(=O)c2cn(C)cn2)OCCCC[C@H](C)Oc2ccc(NC(=O)Nc3cccc4ccccc34)cc2C1=O 18.8%
C[C@H]1CCCCO[C@H](CN(C)S(=O)(=O)c2cn(C)cn2)[C@@H](C)CN([C@@H](C)CO)C(=O)c2cc(NC(=O)CCCN(C)C)ccc2O1 5.89% [at 8 µM]
C[C@@H]1CN([C@@H](C)CO)C(=O)c2cccc(NC(=O)Nc3ccc(C(F)(F)F)cc3)c2O[C@H]1CN(C)S(=O)(=O)c1ccc(Cl)cc1 49.8%
CC(C)NC(=O)Nc1ccc2c(c1)CC(=O)N([C@H](C)CO)C[C@@H](C)[C@@H](CN(C)Cc1ccc(-c3ccccc3)cc1)O2 54.7%
C[C@@H]1CN([C@H](C)CO)S(=O)(=O)c2ccc(C3=CCCCC3)cc2O[C@H]1CN(C)Cc1cccnc1 53.5%
CC(C)C#Cc1ccc2c(c1)O[C@@H](CN(C)Cc1ccncc1)[C@@H](C)CN([C@H](C)CO)S2(=O)=O 30.4%
COc1ccc(NC(=O)O[C@H]2[C@H](OC(=O)Nc3ccccc3)[C@H](OC(=O)Nc3ccccc3)[C@@H](OC)O[C@@H]2CO)cc1 32.3%
C[C@H](NC(=O)N(C)C[C@@H]1OCc2ccccc2-c2c(n(C)c3ccccc23)C(=O)N([C@H](C)CO)C[C@H]1C)c1ccccc1 18.8%
CC(=O)N(C)C[C@H]1Oc2ncc(-c3ccc(C(=O)N(C)C)cc3)cc2C(=O)N([C@H](C)CO)C[C@H]1C -8.17%
CO[C@@H]1CN(C)C(=O)c2ccc(NC(=O)Nc3ccc4c(c3)OCO4)cc2OC[C@@H](C)NC[C@@H]1C 10.6%
COCC(=O)Nc1ccc2c(c1)C(=O)N(C)C[C@@H](OC)[C@H](C)CN[C@H](C)CO2 -10.3% [at 1.95 µM]
COc1ccc(CN(C)C[C@H]2OCCCC[C@@H](C)Oc3ccc(NC(=O)Nc4ccc5c(c4)OCO5)cc3C(=O)N([C@@H](C)CO)C[C@@H]2C)cc1 44.6%
C[C@@H]1CN([C@@H](C)CO)C(=O)c2ccccc2-c2ccccc2CO[C@H]1CN(C)S(=O)(=O)c1ccsc1 36%
C[C@@H](C(=O)N(C)C[C@H]1OCc2ccccc2-c2ccccc2C(=O)N([C@@H](C)CO)C[C@@H]1C)c1ccccc1 -9.53% [at 8 µM]
C[C@@H]1CCCCO[C@H](CN(C)S(=O)(=O)c2ccc(Cl)cc2)[C@H](C)CN([C@@H](C)CO)C(=O)c2cc(N(C)C)ccc2O1 25.4%
O=C(N[C@H]1C=C[C@@H](CC(=O)N2CCOCC2)O[C@H]1CO)c1cccc(F)c1 9.04%
C[C@@H]1CN([C@H](C)CO)C(=O)c2cc(C#C[C@@H](C)O)cnc2O[C@@H]1CN(C)Cc1ccc(-c2ccccc2)cc1 -9.01% [at 1.95 µM]
C[C@@H]1CCCCO[C@@H](CN(C)CC2CC2)[C@H](C)CN([C@H](C)CO)C(=O)c2cc(NC(=O)Nc3cccc4ccccc34)ccc2O1 12.9%
COCC(=O)Nc1ccc2c(c1)C(=O)N(C)C[C@@H](OC)[C@H](C)CN(C(=O)CN1CCOCC1)[C@H](C)CO2 -15.1% [at 2.1 µM]
C[C@H]1CN([C@@H](C)CO)C(=O)c2cc(NC(=O)CCC(F)(F)F)ccc2O[C@H]1CN(C)Cc1ccc(-c2ccccc2)cc1 46.6%
CO[C@H]1CN(C)C(=O)c2cc(NC(=O)Nc3cccc(F)c3)ccc2OC[C@H](C)N(C)C[C@H]1C -7.19% [at 0.5 µM]
COc1ccc([Si](C)(C)[C@H]2[C@H](CCO)O[C@@]3(C(=O)N(C)c4ccccc43)[C@@H]2C)cc1 12.6% [at 8 µM]
CCCC#Cc1ccc2c(c1)O[C@@H](CN(C)Cc1ccncc1)[C@H](C)CN([C@H](C)CO)S2(=O)=O 15.9%
COc1cccc(S(=O)(=O)Nc2ccc3c(c2)[C@H]2C[C@@H](CC(=O)NC4CCCCC4)O[C@@H](CO)[C@H]2O3)c1 -11.1% [at 1.95 µM]
O=C(C[C@H]1C[C@H]2c3cc(NC(=O)Nc4ccc(C(F)(F)F)cc4)ccc3O[C@H]2[C@@H](CO)O1)NC1CCCCC1 -14.7% [at 1.95 µM]
COc1ccc(S(=O)(=O)N(C)C[C@@H]2Oc3ccc(NC(=O)CCCN(C)C)cc3CC(=O)N([C@@H](C)CO)C[C@H]2C)cc1 -7.02% [at 1.95 µM]
CO[C@H]1CN(C)C(=O)c2cc(NC(=O)Nc3ccc(F)cc3)ccc2OC[C@@H](C)NC[C@@H]1C -7.9% [at 0.5 µM]
CCC(=O)Nc1ccc2c(c1)C(=O)N(C)C[C@@H](OC)[C@@H](C)CN[C@@H](C)CO2 6.81% [at 0.5 µM]
CO[C@@H]1CN(C)C(=O)c2ccc(NC(=O)Nc3ccc4c(c3)OCO4)cc2OC[C@H](C)NC[C@H]1C -8.6% [at 0.5 µM]
CO[C@H]1CN(C)C(=O)c2cc(NC(=O)Nc3ccc(F)cc3)ccc2OC[C@H](C)NC[C@@H]1C -22.1%
CO[C@@H]1CN(C)C(=O)c2cc(NC(=O)Nc3ccc(F)cc3)ccc2OC[C@H](C)NC[C@H]1C -13.4% [at 1.95 µM]
C[C@@H]1CN([C@H](C)CO)C(=O)c2cc(NC(=O)Nc3ccc4c(c3)OCO4)ccc2O[C@H]1CN(C)Cc1ccccc1 22.6%
